This is an account of results in publication PMC5540273 (PLoS ONE, 2017).

Holding throughout (conditions): concentration: 1 μM, replicates: in singlicate; n = 1
The test system of assay [1] is RIOK1.
Assay [2] concerns RIOK2.
Assay [3] concerns RIOK3.
Assay [4] deals with RIPK1.
Assay [5] relates to RIPK2.
Assay [6] concerns RIPK4.
Assay [7] concerns RIPK5.
In assay [8] the test system is ROCK1.
The subject of assay [9] is ROCK2.
Assay [10] deals with ROS1.
The subject of assay [11] is RPS6KA4(Kin.Dom.1-N-terminal).
The test system of assay [12] is RPS6KA4(Kin.Dom.2-C-terminal).
Assay [13] relates to RPS6KA5(Kin.Dom.1-N-terminal).
Assay [14] concerns RPS6KA5(Kin.Dom.2-C-terminal).
Assay [15] concerns T1, RSK1(Kin.Dom.1-N-terminal).
T1 construct: gene RPS6KA1

Assay [16] relates to T2, RSK1(Kin.Dom.2-C-terminal).
T2 construct: gene RPS6KA1

For assay [17], the system named is T3, RSK2(Kin.Dom.1-N-terminal).
T3 construct: gene RPS6KA3

For assay [18], the system named is T4, RSK2(Kin.Dom.2-C-terminal).
T4 construct: gene RPS6KA3

For assay [19], the system named is T5, RSK3(Kin.Dom.1-N-terminal).
T5 construct: gene RPS6KA2

Assay [20] deals with T6, RSK3(Kin.Dom.2-C-terminal).
T6 construct: gene RPS6KA2
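Also: KINOMEscan kinase panel screen.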

For `COc1cc(Nc2ncc3c(C)nc(-c4cc5ccccc5[nH]4)n3n2)cc(OC)c1OC` [GW869516], the “%Inh” value was 35% in [1]; 0% in [2]; 23% in assay [3]; 26% in assay [4]; 6% in [5]; 0% in [6]. Besides, the “%Inh” value in assay [7] was determined as 0%; in [8], 0%; in assay [9] it was 0%; in assay [10], 0%; in assay [11], 44%; in assay [12] it was 0%. In addition, the “%Inh” value in assay [13] is recorded as 0%; in assay [14], 7%; in assay [15] it was 91.7%; in [16], 0%; in assay [17], 49%; in assay [18], 32%. Moreover, the entries for the “%Inh” value in [19] and in [20] were 66% and 0%, respectively.

For `Cl.Cl.NCC(C(=O)Nc1cc(Br)c(-c2ccnc3[nH]ccc23)s1)c1ccccc1` (stereo not drawn) [GSK1269851], the “%Inh” value was found to be 95.7% in assay [1]; 19% in assay [2]; 67% in assay [3]; 0% in assay [4]; 0% in assay [5]; 27% in assay [6]. The “%Inh” value in assay [7] was 0%; in assay [8], 99.1%; in assay [9], 91.8%; in assay [10], 12%; in [11], 18%; in assay [12], 1%. The “%Inh” value was 10% in assay [13]; 5% in [14]; 6% in [15]; 0% in assay [16]; 24% in [17]; 2% in assay [18]. Further, the “%Inh” value is 100% in assay [19] and 3% in assay [20].

In the case of `Nc1ncc(-c2cccnc2)c2scc(-c3ccc4c(c3)CCN4C(=O)Cc3ccccc3)c12` [GSK683281], the “%Inh” value is reported as 35% in assay [1]; 96.6% in assay [2]; 22% in assay [3]; 100% in assay [4]; 82% in assay [5]; 16% in [6]. Also, the “%Inh” value is listed as 20% in assay [7]; 0% in assay [8]; 6% in [9]; 27% in [10]; 24% in assay [11]; 0% in [12]. In addition, the “%Inh” value in assay [13] is 21%; in assay [14] it was 0%; in assay [15], 21%; in [16], 1%; in assay [17], 0%; in assay [18], 24%. Besides, the “%Inh” value in assay [19] is reported as 14%; in assay [20], 0%.

For `Cl.NC(=O)c1cccc(Nc2nccc(Nc3ccc(Oc4c(Cl)cccc4Cl)c(Cl)c3)n2)c1` [GW659009], the “%Inh” value worked out at 56% in [1]; 53% in [2]; 51% in assay [3]; 0% in [4]; 84% in assay [5]; 0% in [6]. The “%Inh” value came to 10% in [7]; 0% in assay [8]; 10% in assay [9]; 0% in assay [10]; 0% in assay [11]; 0% in [12]. Further, the “%Inh” value in assay [13] is given as 0%; in assay [14], 5%; in assay [15], 0%; in [16] it was 0%; in assay [17], 0%; in assay [18], 5%. Moreover, the “%Inh” value in assay [19] amounted to 3%; in assay [20] it was 0%.

For the compound `Cc1cccc(NC(=O)Nc2ccc(Oc3ncnc4ccn(C)c34)cc2)c1`, the “%Inh” value in [1] is recorded as 0%; in assay [2], 0%; in assay [3] it was 24%; in [4] it was 0%; in [5], 11%; in assay [6], 0%. The “%Inh” value in [7] stood at 5%; in [8] it was 0%; in assay [9], 0%; in assay [10], 0%; in [11], 0%; in assay [12], 0%. For the same compound, the “%Inh” value in assay [13] is 0%; in [14], 0%; in [15], 0%; in [16] it was 0%; in assay [17], 0%; in assay [18] it was 2%. In addition, the “%Inh” value in [19] and in assay [20] was 0% in each case.

As for `Nc1ncnc2c1nc(-c1ccccc1)n2-c1ccccc1` [SKF-97293], the “%Inh” value in [1] is recorded as 0%; in [2] it was 1%; in assay [3] it was 6%; in assay [4], 3%; in assay [5] it was 7%; in assay [6], 27%. Besides, the “%Inh” value in assay [7] is given as 36%; in assay [8] it was 56%; in [9], 43%; in [10] it was 15%; in assay [11], 9%; in assay [12], 10%. The “%Inh” value in assay [13] worked out at 16%; in [14], 11%; in assay [15], 19%; in [16], 0%; in assay [17] it was 40%; in [18] it was 27%. For the same compound, the “%Inh” value was found to be 18% in assay [19] and 0% in assay [20].

On to `CC(C)(C)c1ccc2nccc(Nc3cccc(O)c3)c2c1` [GW856795], for which the “%Inh” value in assay [1] was determined as 21%; in assay [2] it was 0%; in assay [3] it was 24%; in assay [4], 0%; in [5] it was 34%; in [6] it was 43%. The “%Inh” value in assay [7] is 0%; in assay [8], 55%; in assay [9], 30%; in assay [10] it was 0%; in assay [11] it was 0%; in [12], 0%. In addition, the “%Inh” value in [13] came to 0%; in assay [14], 0%; in assay [15], 0%; in assay [16] it was 0%; in assay [17], 0%; in assay [18], 49%. In addition, the “%Inh” value in assay [19] is given as 19%; in [20], 30%.

With `O=C(Nc1cccc(-c2nn3ccccc3c2-c2ccnc(Nc3cccc(F)c3)n2)c1)c1c(F)ccc(F)c1Cl` [GSK357952], the “%Inh” value is recorded as 24% in [1]; 51% in assay [2]; 16% in [3]; 0% in assay [4]; 35% in [5]; 0% in assay [6]. Besides, the “%Inh” value in assay [7] amounted to 0%; in [8], 3%; in [9] it was 18%; in assay [10], 18%; in [11] it was 15%; in assay [12] it was 0%. In addition, the “%Inh” value was 28% in [13]; 20% in assay [14]; 63% in assay [15]; 14% in assay [16]; 18% in assay [17]; 8% in assay [18]. Further, the “%Inh” value in assay [19] was found to be 24%; in [20], 0%.

For `COc1cc(Nc2nccc(N3CCC(NC(=O)c4cc5ccccc5s4)C3)n2)cc(OC)c1OC` (stereo not drawn) [GSK1379760], the “%Inh” value turned out to be 76% in [1]; 14% in [2]; 53% in assay [3]; 24% in [4]; 7% in [5]; 0% in assay [6]. The “%Inh” value in assay [7] was determined as 0%; in assay [8] it was 0%; in assay [9], 14%; in [10], 45%; in assay [11], 0%; in [12], 0%. The “%Inh” value is recorded as 5% in assay [13]; 4% in assay [14]; 16% in assay [15]; 46% in [16]; 0% in assay [17]; 18% in assay [18]. For the same compound, the “%Inh” value in assay [19] and in assay [20] was 0% each time.
